The text below walks through data of PubChem BioAssay (Tox21).

SMILES strings stand for the structures. Inconclusive results are not listed. A number with no mark means an inactive call. The source made the active and inactive calls. The call rests on the fitted dose curve; in most records, active means well fitted inhibition curve with a large enough effect in the repeat runs; inconclusive means weak or mixed curves; inactive means no such curve, though single readings can be large or run the other way.
On the % scale 0 is the no-effect control and ±100 the full control effect; potency means the concentration at half of the fitted maximal effect.

Chain of Cytochrome P450 1A2 (Homo sapiens) (P05177 whole entry, looked up): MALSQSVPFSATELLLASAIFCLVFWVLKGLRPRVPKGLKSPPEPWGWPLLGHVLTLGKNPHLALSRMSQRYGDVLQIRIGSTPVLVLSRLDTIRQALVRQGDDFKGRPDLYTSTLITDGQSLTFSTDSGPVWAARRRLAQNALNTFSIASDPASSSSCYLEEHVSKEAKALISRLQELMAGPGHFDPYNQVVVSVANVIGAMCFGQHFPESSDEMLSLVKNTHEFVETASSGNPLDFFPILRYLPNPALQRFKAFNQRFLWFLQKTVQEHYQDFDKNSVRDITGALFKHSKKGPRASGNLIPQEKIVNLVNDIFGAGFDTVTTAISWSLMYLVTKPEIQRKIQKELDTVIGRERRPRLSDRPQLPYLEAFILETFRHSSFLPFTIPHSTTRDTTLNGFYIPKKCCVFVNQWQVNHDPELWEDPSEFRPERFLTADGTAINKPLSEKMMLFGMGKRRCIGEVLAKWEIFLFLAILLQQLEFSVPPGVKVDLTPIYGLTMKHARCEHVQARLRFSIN

The assay has as its target Cytochrome P450 1A2 (Homo sapiens) (UniProt P05177). As to the kind of experiment: Cytochrome P450 Family 1 Subfamily A Member 2 (CYP1A2) small molecule antagonists: luciferase reporter qHTS assay (AID 1671199). Further: nearly all actives have a fitted effect of over 50% in size. Conditions: P450-Glo CYP1A2 enzyme, luciferin luminescence, 1 h; series mostly up to 115 µM; activity change, negative = inhibition: at the top concentration. In short, it runs like this: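 Compounds were incubated with CYP1A2 and a luminogenic proluciferin substrate for 10 min at room temperature before the reaction was started with NADPH regeneration solution. After 1 h, detection reagent was added and light output, proportional to CYP activity, was recorded.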
(In general: Reporter assays use an easily measured gene product as a stand-in for the process of interest.)
Consider `CCCCCCCCCCCCCBr`, for which the Potency is 22.4 µM (active).
Same read-out and setting: in the case of `CCOc1ccccc1OCC1CNCCO1` (stereo unspecified) it was 0.575 µM (active).
Turning to `CC1=NN(c2ccc(S(=O)(=O)O)cc2)C(=O)C1`, the “activity change, negative = inhibition” value is -15.1%.
In the case of `COC(=O)CCCCC(=O)O`, the “activity change, negative = inhibition” value is -11%.
Same read-out and setting: under `CC(C)[C@H]1CC[C@H](C)C[C@@H]1O` stands -17.2%.
Take `O=Cc1ccccc1Cl`: the “activity change, negative = inhibition” value is -13.8%.
Still for that read-out and setting: under `CN(C)CCN(C)CCO` stands -12%.
For the molecule `CCCCCCCCCOC(=O)c1ccccc1C(=O)OCCCCCCCCC`, the Potency is 35.5 µM (active).
Take `O=C(O)CONC(=O)c1ccccc1`: the “activity change, negative = inhibition” value was -21.3%.
Consider `CCCCCC/C=C/C(=O)OC`, for which the “activity change, negative = inhibition” value was -13.4%.
On the same count and under the same terms, in the case of `CC1OCCC1=O` (stereo unspecified) it was -14.5%; in that of `O=C(O)CCCCCC(=O)O`, -17.7%; in that of `COP(=O)(O)OP(=O)(O)OC`, -12.8%.
Same read-out and setting: in the case of `CCC(=O)Oc1ccc2c(c1)CC[C@@H]1[C@@H]2CC[C@@]2(C)[C@H]1C[C@@H](OC(=O)CC)[C@@H]2OC(=O)CC` it was -21.6% [at 53 µM].
With `Cc1ccc(N)cc1S(=O)(=O)O`, the Potency was 39.9 µM (active).
As for `CC(=O)OC1CCCCC1C(C)(C)C` (stereo unspecified), the “activity change, negative = inhibition” value is -28.3%.
On the same count and under the same terms, under `CC1c2ccccc2CN1NC(=O)c1ccc(Cl)c(S(N)(=O)=O)c1` (stereo unspecified) stands -24.4% [at 53 µM].
Take `CCC(C)OC(C)CC` (stereo unspecified): the “activity change, negative = inhibition” value is -0.128%.
Same read-out and setting: under `O=C(CCCl)NCCc1ccccc1` stands -9.08% [at 53 µM]; under `CC(Oc1cc(Cl)ccc1Cl)C(=O)O` (stereo unspecified), -14.7%.
On to `CCOc1cccc(N)c1`, for which the Potency was 35.4 µM (active).
